From publication PMC7862700, “An all-to-all approach to the identification of sequence-specific readers for epigenetic DNA modifications on cytosine”

How the values were obtained:
Assay in all cases: DAPPL (digital affinity profiling via proximity ligation, sequencing); 10 mM Tris-HCl pH 7.5, 50 mM NaCl, 1 mM DTT, 4% glycerol, room temperature, 30 min; GST-TFs on glutathione beads, 16-mer random dsDNA library, 0.1% formaldehyde crosslink after washing; high values mean tight binding
Details in all cases: protein: recombinant; tags: N-terminal GST; dsDNA, one strand shown
ELK1 = target: T1, ELK1 (Homo sapiens, UniProt P19419 1-428)
T1 sequence: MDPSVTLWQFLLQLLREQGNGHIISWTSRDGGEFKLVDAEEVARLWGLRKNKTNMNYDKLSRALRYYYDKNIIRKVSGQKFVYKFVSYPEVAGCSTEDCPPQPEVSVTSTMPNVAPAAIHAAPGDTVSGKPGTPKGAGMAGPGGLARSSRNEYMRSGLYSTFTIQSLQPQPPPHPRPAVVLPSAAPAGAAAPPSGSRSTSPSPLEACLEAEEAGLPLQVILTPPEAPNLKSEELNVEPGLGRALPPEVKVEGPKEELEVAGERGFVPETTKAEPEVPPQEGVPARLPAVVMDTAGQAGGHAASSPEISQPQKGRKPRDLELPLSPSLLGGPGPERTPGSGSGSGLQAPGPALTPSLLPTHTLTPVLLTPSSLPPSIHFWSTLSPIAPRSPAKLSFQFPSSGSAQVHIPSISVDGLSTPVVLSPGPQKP
Summary of the method: (§1)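 Yeast served to express human transcription factors as GST fusions, which were then captured on glutathione beads and labelled with DNA barcodes. Pooled with a tag-only sample, they were incubated with 200 nmole of a 16-mer random double-stranded DNA library for 30 min at room temperature in Tris/NaCl/DTT/glycerol buffer, washed, crosslinked with 0.1% formaldehyde, ligated by proximity, amplified by PCR and sequenced. Dividing each hexamer's read frequency for a factor by its frequency for the tag-only sample gives the binding signal.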

GABPA = target: T2, GABPA (Homo sapiens, UniProt Q06546 1-454)
T2 sequence: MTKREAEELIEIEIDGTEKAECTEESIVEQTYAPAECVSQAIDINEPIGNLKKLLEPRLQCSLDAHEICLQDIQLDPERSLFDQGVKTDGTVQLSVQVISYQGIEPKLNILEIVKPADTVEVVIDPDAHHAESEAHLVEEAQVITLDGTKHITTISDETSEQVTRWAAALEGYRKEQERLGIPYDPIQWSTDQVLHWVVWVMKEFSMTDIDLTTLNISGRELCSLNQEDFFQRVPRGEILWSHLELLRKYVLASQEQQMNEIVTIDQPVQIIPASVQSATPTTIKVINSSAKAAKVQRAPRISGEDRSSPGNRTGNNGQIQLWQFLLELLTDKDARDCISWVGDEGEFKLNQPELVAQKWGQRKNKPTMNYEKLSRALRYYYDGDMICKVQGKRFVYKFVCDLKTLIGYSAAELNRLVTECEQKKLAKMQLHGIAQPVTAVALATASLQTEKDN
Summary of the method: as §1

ERG = target: T3, ERG (Homo sapiens, UniProt P11308 1-479)
T3 sequence: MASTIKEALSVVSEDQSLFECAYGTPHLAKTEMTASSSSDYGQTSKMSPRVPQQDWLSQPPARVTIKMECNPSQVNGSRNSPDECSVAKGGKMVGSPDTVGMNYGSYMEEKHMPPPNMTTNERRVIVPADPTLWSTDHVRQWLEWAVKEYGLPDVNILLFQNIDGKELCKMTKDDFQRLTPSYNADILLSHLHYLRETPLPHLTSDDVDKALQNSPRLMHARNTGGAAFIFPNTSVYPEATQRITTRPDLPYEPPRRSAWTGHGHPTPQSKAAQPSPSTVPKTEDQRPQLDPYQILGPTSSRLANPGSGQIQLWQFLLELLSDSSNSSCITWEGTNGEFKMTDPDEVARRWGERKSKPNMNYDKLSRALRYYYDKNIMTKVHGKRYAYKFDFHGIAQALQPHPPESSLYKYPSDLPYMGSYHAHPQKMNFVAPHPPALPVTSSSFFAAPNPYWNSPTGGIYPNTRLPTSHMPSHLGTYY
Summary of the method: as §1

ELF1 = ELF1 (Homo sapiens, UniProt P32519 1-619)
Chain of ELF1 (P32519 whole entry): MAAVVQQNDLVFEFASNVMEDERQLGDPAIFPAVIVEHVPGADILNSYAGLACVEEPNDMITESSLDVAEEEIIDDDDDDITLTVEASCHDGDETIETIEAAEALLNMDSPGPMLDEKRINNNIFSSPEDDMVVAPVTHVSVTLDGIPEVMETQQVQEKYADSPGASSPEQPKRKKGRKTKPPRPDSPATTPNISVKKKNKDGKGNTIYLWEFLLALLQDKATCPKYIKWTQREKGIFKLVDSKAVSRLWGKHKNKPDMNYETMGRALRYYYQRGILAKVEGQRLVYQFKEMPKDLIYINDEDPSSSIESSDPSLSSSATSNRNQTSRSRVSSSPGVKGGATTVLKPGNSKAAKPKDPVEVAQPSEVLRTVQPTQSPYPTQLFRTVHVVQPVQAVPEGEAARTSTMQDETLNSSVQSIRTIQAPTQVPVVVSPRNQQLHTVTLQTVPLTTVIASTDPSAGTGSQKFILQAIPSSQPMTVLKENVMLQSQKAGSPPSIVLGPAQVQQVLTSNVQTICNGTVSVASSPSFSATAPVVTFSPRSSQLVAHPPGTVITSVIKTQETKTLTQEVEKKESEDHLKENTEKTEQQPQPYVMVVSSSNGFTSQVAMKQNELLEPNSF
Summary of the method: as §1

EHF = target: T4, EHF (Homo sapiens, UniProt Q9NZC4 1-300)
T4 sequence: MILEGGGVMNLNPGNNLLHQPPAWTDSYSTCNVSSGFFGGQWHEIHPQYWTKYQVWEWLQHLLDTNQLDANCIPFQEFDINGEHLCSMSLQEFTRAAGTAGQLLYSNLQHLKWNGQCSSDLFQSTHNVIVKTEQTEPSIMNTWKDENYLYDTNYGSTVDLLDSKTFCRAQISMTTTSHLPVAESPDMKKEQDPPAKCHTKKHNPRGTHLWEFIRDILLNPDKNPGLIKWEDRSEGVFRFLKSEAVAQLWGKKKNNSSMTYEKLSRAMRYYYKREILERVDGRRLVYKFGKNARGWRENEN
Summary of the method: as §1

SPI1 = SPI1 (Homo sapiens, UniProt P17947 1-270)
Summary of the method: as §1

ELK3 = target: T5, ELK3 (Homo sapiens, UniProt P41970 1-407)
T5 sequence: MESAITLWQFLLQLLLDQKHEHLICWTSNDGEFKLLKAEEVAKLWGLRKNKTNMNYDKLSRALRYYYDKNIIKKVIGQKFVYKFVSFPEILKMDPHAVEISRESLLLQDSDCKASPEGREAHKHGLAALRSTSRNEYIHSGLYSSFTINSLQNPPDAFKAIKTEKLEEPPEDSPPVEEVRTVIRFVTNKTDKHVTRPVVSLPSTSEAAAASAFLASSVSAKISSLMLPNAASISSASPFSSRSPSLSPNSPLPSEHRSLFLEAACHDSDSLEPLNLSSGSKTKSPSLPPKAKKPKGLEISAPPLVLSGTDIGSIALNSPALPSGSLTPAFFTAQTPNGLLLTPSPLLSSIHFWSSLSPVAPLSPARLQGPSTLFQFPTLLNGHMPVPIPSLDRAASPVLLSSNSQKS
Summary of the method: as §1

SPIC = target: T6, SPIC (Homo sapiens, UniProt Q8N5J4 1-248)
T6 sequence: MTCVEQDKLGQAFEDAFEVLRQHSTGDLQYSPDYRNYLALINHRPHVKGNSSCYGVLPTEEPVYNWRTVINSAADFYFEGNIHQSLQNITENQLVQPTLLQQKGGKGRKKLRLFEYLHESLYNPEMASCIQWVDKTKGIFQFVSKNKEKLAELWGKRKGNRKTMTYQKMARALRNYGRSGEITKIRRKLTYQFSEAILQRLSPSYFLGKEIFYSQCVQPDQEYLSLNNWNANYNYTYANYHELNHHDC
Summary of the method: as §1

ELF4 = ELF4 (Homo sapiens, UniProt Q99607 1-663)
Chain of ELF4 (Q99607 whole entry): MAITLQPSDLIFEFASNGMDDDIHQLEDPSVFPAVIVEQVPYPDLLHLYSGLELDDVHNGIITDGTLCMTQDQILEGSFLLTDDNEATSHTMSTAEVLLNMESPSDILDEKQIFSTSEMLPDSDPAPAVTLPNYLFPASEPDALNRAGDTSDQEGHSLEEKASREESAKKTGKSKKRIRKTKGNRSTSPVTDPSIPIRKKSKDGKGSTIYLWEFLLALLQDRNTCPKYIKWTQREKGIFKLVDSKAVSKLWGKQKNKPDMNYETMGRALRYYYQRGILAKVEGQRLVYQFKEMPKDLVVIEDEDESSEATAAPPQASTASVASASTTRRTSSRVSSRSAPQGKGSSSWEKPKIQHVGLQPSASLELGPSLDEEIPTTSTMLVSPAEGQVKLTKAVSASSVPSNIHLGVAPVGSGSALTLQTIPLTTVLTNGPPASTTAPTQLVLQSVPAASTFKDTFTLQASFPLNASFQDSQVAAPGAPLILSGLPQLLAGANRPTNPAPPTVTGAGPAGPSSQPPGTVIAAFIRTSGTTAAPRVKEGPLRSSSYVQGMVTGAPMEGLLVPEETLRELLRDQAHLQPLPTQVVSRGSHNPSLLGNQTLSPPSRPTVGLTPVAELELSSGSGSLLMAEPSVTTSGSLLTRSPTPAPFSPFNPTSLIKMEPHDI
Summary of the method: as §1

ELK4 = target: T7, ELK4 (Homo sapiens, UniProt P28324-2 1-405)
T7 sequence: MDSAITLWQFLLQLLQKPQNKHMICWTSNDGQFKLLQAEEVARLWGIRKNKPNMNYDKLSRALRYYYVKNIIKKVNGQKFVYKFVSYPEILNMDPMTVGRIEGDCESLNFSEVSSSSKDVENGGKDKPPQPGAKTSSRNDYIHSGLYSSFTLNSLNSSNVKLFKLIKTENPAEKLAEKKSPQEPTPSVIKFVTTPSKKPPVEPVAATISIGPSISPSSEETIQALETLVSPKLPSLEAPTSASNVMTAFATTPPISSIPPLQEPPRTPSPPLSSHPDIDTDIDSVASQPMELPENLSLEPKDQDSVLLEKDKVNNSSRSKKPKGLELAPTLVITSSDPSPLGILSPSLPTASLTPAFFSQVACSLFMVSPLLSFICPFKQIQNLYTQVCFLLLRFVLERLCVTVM
Summary of the method: as §1

ETV2 = target: T8, ETV2 (Homo sapiens, UniProt O00321 1-342)
T8 sequence: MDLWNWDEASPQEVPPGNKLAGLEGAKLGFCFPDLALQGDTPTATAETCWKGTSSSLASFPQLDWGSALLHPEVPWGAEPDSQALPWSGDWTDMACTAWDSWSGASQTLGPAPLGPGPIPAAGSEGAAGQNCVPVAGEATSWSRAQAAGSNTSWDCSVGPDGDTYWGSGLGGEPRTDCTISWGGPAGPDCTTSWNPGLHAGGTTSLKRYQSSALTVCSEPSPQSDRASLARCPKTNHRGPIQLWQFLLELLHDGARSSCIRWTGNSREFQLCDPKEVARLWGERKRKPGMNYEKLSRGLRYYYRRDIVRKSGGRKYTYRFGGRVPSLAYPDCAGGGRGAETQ
Summary of the method: as §1

ETV1 = ETV1 (Homo sapiens, UniProt P50549 1-477)
Chain of ETV1 (P50549 whole entry): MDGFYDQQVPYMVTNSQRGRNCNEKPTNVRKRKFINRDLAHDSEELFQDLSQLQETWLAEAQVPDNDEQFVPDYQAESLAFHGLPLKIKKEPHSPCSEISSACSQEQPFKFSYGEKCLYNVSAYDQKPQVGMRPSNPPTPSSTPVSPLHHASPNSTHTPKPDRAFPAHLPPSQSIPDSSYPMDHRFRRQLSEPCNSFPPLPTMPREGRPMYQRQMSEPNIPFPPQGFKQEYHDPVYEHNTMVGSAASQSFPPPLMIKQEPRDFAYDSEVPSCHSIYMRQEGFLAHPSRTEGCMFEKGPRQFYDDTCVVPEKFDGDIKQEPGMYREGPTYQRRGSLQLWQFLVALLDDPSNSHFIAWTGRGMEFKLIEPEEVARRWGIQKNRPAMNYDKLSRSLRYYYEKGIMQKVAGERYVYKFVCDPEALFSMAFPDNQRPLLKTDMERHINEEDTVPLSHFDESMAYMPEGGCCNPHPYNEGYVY
Summary of the method: as §1

ERF = target: T9, ERF (Homo sapiens, UniProt P50548 1-548)
T9 sequence: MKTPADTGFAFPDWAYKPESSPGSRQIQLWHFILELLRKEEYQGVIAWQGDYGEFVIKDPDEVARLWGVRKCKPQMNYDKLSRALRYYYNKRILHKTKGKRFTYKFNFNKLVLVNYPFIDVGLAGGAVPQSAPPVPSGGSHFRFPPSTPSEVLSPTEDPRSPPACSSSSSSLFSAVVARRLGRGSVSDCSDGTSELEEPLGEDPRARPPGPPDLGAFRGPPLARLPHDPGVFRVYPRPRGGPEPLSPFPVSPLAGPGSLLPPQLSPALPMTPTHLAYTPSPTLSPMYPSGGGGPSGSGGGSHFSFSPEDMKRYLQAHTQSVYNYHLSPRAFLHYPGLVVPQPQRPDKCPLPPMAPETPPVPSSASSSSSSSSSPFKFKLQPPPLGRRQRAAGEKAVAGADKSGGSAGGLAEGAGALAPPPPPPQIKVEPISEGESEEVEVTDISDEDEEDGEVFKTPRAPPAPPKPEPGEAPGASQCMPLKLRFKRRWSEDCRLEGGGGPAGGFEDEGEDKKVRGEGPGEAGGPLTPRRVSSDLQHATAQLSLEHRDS
Summary of the method: as §1

ETV3L = target: T10, ETV3L (Homo sapiens, UniProt Q6ZN32 1-361)
T10 sequence: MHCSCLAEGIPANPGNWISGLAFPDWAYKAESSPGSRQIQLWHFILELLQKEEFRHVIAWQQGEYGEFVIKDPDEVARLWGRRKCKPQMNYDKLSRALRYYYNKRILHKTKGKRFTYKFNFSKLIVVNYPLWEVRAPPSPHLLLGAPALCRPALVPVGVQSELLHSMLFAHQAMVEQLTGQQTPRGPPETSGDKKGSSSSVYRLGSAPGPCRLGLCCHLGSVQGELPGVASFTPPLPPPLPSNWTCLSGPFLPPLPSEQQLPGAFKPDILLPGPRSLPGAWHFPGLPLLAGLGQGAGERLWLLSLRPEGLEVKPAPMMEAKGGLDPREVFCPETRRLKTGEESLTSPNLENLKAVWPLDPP
Summary of the method: as §1

ETV7 = target: T11, ETV7 (Homo sapiens, UniProt Q9Y603 1-341)
T11 sequence: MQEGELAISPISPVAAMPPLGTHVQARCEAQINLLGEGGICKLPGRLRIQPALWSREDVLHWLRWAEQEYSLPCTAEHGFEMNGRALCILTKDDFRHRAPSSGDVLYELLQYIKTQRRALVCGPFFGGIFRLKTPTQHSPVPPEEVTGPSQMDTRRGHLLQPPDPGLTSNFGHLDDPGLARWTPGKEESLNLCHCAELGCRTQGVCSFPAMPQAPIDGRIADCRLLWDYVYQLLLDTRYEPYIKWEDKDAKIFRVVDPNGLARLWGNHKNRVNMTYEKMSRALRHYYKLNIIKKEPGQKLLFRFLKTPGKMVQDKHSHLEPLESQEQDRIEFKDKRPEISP
Summary of the method: as §1

ETV3 = target: T12, ETV3 (Homo sapiens, UniProt P41162-2 1-143)
T12 sequence: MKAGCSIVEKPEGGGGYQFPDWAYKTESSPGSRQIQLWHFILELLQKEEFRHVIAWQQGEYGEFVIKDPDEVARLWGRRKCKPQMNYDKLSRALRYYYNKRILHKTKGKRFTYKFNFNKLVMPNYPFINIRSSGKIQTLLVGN
Summary of the method: as §1

ETV6 = ETV6 (Homo sapiens, UniProt P41212 1-452)
Chain of ETV6 (P41212 whole entry): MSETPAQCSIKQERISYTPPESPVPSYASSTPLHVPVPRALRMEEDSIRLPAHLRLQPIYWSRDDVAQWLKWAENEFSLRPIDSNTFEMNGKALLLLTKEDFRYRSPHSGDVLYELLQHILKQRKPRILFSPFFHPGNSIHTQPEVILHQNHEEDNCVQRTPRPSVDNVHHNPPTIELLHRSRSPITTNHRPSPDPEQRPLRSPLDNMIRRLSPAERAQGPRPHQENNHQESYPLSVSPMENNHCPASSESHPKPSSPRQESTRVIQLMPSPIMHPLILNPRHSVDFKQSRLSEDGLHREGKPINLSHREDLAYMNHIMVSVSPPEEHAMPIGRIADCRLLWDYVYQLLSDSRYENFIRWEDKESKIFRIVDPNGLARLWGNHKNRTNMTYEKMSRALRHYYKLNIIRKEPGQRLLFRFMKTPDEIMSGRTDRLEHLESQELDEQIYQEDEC
Summary of the method: as §1

Row | Sequence | binding signal (ELK1) | binding signal (GABPA) | binding signal (ERG) | binding signal (ELF1) | binding signal (EHF) | binding signal (SPI1) | binding signal (ELK3) | binding signal (SPIC) | binding signal (ELF4) | binding signal (ELK4) | binding signal (ETV2) | binding signal (ETV1) | binding signal (ERF) | binding signal (ETV3L) | binding signal (ETV7) | binding signal (ETV3) | binding signal (ETV6)
1 | AGCACA | 1.01 fold enrichment (6-mer frequency, TF over GST control) | 1.08 fold enrichment (6-mer frequency, TF over GST control) | 1.03 fold enrichment (6-mer frequency, TF over GST control) | 1.06 fold enrichment (6-mer frequency, TF over GST control) | 1.04 fold enrichment (6-mer frequency, TF over GST control) | 1.06 fold enrichment (6-mer frequency, TF over GST control) | 1.06 fold enrichment (6-mer frequency, TF over GST control) | 1.02 fold enrichment (6-mer frequency, TF over GST control) | 1.08 fold enrichment (6-mer frequency, TF over GST control) | 1.02 fold enrichment (6-mer frequency, TF over GST control) | 1.12 fold enrichment (6-mer frequency, TF over GST control) | 1.02 fold enrichment (6-mer frequency, TF over GST control) | 1.13 fold enrichment (6-mer frequency, TF over GST control) | 1.14 fold enrichment (6-mer frequency, TF over GST control) | 1.01 fold enrichment (6-mer frequency, TF over GST control) | 1.05 fold enrichment (6-mer frequency, TF over GST control) | 1.11 fold enrichment (6-mer frequency, TF over GST control)
2 | GCTAGA | – | 1.03 fold enrichment (6-mer frequency, TF over GST control) | – | 1.01 fold enrichment (6-mer frequency, TF over GST control) | – | – | – | – | – | – | – | – | 1.07 fold enrichment (6-mer frequency, TF over GST control) | 1.04 fold enrichment (6-mer frequency, TF over GST control) | 1 fold enrichment (6-mer frequency, TF over GST control) | – | –
